Assay results taken from PubChem BioAssay (EPA / NIEHS).
Inconclusive results are not listed. The source made the active and inactive calls. The calls were made as follows, unless noted: active = hit-call score of the fitted dose curve at least 0.9, where 1 is the maximum; inactive = score below 0.9.

Experiments:
[1] = molecular target: Estrogen receptor (Homo sapiens) (UniProt P03372); test: CCTE_Deisenroth_AIME_96WELL_LUC_Active: CCTE's 96-well Estrogen Receptor Transactivation Assay with AIME metabolic competence (ERTA luciferase; metabolism positive), Deisenroth Lab (AID 2284023; active = hit-call score of the fitted dose curve at least 0.9, where 1 is the maximum)
Method in brief: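 Metabolism-positive mode: induced rat hepatic S9 in alginate microspheres conditions test solutions (0.002 - 200 uM, 10 points) for 2 hours. VM7Luc4E2 ER luciferase reporter cells then exposed 24 h; positive-direction fit against 17beta-estradiol, n=4 typical.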

[2] = molecular target: Estrogen receptor (Homo sapiens) (UniProt P03372); test: CCTE_Deisenroth_AIME_96WELL_LUC_Inactive: CCTE's 96-well Estrogen Receptor Transactivation Assay without AIME metabolic competence (ERTA luciferase; metabolism negative), Deisenroth Lab (AID 2284025; active = hit-call score of the fitted dose curve at least 0.9, where 1 is the maximum)
Method in brief: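 Metabolism-negative arm: chemicals (0.002–200 uM, 10 points) incubated 2 h with alginate-water microspheres, then medium moved onto VM7Luc4E2 cells for 24 h luciferase read-out. Positive direction vs 17beta-estradiol; n≥4 experiments.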

[3] = CCTE_Deisenroth_AIME_96WELL_CTox_Active: Cytotoxicity Assessment (CTOX) in CCTE's 96-well Estrogen Receptor Transactivation Assay with AIME metabolic competence (metabolism positive), Deisenroth Lab (AID 2284028; active = hit-call score of the fitted dose curve at least 0.9, where 1 is the maximum)
Method in brief: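 Cytotoxicity in VM7Luc4E2 breast cells after 24 h exposure to medium from a 2 h metabolic pre-incubation with induced rat hepatic S9 in alginate microspheres; fluorescent live-cell protease readout, 10-point series 0.002–200 uM, n=4.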

[4] = CCTE_Deisenroth_AIME_96WELL_CTox_Inactive: Cytotoxicity Assessment (CTOX) in CCTE's 96-well Estrogen Receptor Transactivation Assay without AIME metabolic competence (metabolism negative), Deisenroth Lab (AID 2284029; active = hit-call score of the fitted dose curve at least 0.9, where 1 is the maximum)
Method in brief: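 Cytotoxicity in VM7Luc4E2 breast cells was scored as loss of fluorescent signal from a live-cell protease substrate 24 h after exposure, using bidirectional curve fitting. Test media came from a 2 h metabolism-negative pre-incubation (alginate-water, no hepatic S9) of compounds at 0.002-200 uM, with at least four replicates.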

[5] = CCTE_Shafer_MEA_dev_per_burst_spike_percent: CCTE's Neural Network Formation Assay for Percent of Spikes in a Burst, Shafer Lab (AID 2284032)
Method in brief: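 Value is trapezoidal AUC over recordings on days 5, 7, 9 and 12 of the well-mean fraction of spikes falling in single-electrode bursts; rat cortical cultures exposed continuously from plating, treatment renewed DIV 5 and 9, fitted downward against DMSO.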

[6] = CCTE_Shafer_MEA_dev_active_electrodes_number: CCTE's Neural Network Formation Assay for Number of Active Electrodes, Shafer Lab (AID 2284040; active = hit-call score of the fitted dose curve at least 0.9, where 1 is the maximum)
Method in brief: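 Developing rat cortical networks on MEAs, exposed DIV 0–12. Value is the AUC of active-electrode counts (≥5 spikes/min) from days 5, 7, 9, 12, relative to DMSO.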

[7] = CCTE_Shafer_MEA_dev_per_burst_interspike_interval: CCTE's Neural Network Formation Assay for Burst Interspike Interval, Shafer Lab (AID 2284044)
Method in brief: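 Spontaneous activity of maturing rat cortical networks is recorded on DIV 5, 7, 9 and 12 under chronic compound exposure beginning at plating. Endpoint: burst interspike interval well-mean, collapsed into trapezoidal AUC and fitted in the negative direction relative to DMSO.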

[8] = CCTE_Shafer_MEA_dev_burst_duration_mean: CCTE's Neural Network Formation Assay for Mean Burst Duration, Shafer Lab (AID 2284045)
Method in brief: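 Rat cortical cultures, 1.5 x 10^5 cells/well with laminin drop; continuous dosing days 0–12, media plus treatment refreshed DIV 5, 9. AxIS adaptive spike detection; mean single-electrode burst duration, AUC over four recordings, negative direction vs DMSO.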

[9] = CCTE_Shafer_MEA_dev_interburst_interval_mean: CCTE's Neural Network Formation Assay for Mean Interburst Interval, Shafer Lab (AID 2284046);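 also: well-mean interburst interval of bursting electrodes as AUC over four recording days; curve fitted for decrease in interburst interval relative to DMSO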
Method in brief: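 Rat cortical neurons, 1.5 x 10^5 cells/well, 48-well MEA; compound from day 0 through DIV 12, media and treatment renewed DIV 5/9. Recordings DIV 5, 7, 9, 12; well-mean interburst interval → trapezoidal AUC, loss direction vs DMSO.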

[10] = CCTE_Shafer_MEA_dev_inter_network_spike_interval_mean: CCTE's Neural Network Formation Assay for Mean Inter-network Spike Interval, Shafer Lab (AID 2284047)
Method in brief: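 Primary rat cortical neurons on PEI-coated 48-well MEAs (16 electrodes/well) were exposed from plating day 0 to DIV 12, with dosing renewed at DIV 5 and 9. Recordings at DIV 5, 7, 9, 12 were collapsed by trapezoidal AUC, loss-of-signal fit vs DMSO.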

[11] = CCTE_Shafer_MEA_dev_network_spike_number: CCTE's Neural Network Formation Assay for Number of Network Spikes, Shafer Lab (AID 2284048);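 also: synchronized bursts across electrodes counted on days 5 7 9 12 and integrated as AUC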
Method in brief: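 Rat cortical primary cultures on 48-well MEA (16 electrodes/well); continuous exposure DIV 0–12, full medium and treatment exchange DIV 5, 9. Readout: network spike count, AxIS adaptive detection, recordings DIV 5/7/9/12 collapsed to AUC; loss-of-signal fit, DMSO baseline.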

[12] = CCTE_Shafer_MEA_dev_network_spike_peak: CCTE's Neural Network Formation Assay for Mean Number of Electrodes in Network Spike, Shafer Lab (AID 2284049)
Method in brief: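 Network-spike peak electrode count from recordings on days 5, 7, 9 and 12 was combined as trapezoidal area under the curve. Rat cortical cultures were treated continuously from plating, with compound renewed at each feed (DIV 5, 9); fits versus DMSO.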

[13] = CCTE_Shafer_MEA_dev_spike_duration_mean: CCTE's Neural Network Formation Assay for Mean Spike Duration, Shafer Lab (AID 2284051);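 also: mean network spike duration pooled as area under curve over DIV 5 to 12 recordings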
Method in brief: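 Rat cortical primary cultures, 48-well MEA (16 electrodes/well); compound from plating, renewed DIV 5, 9. Network spike duration (AxIS adaptive detector) recorded DIV 5/7/9/12, combined as trapezoidal AUC; loss direction vs DMSO.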

[14] = CCTE_Shafer_MEA_dev_network_spike_duration_std: CCTE's Neural Network Formation Assay for Standard Deviation of Network Spike Duration, Shafer Lab (AID 2284052);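 also: area under curve of spike duration SD across recording days 5 to 12; hits are decreases in network spike duration SD versus DMSO vehicle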
Method in brief: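 Rat cortical cultures, 1.5 x 10^5 cells/well, exposed continuously from plating to DIV 12 with media/compound renewal at DIV 5, 9. Spontaneous activity recorded DIV 5/7/9/12, AxIS adaptive spike detector; AUC across days; negative direction vs DMSO.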

[15] = CCTE_Shafer_MEA_dev_per_network_spike_spike_number_mean: CCTE's Neural Network Formation Assay for Mean Number of Spikes in a Network Spike, Shafer Lab (AID 2284053)
Method in brief: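 Rat cortical primary cultures on 48-well MEA; compound from day 0, re-dosed with full media change DIV 5, 9. Recorded DIV 5, 7, 9, 12; spikes in 0.05 s window at network-spike peak ÷ total network spikes; AUC; loss vs DMSO.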

[16] = CCTE_Shafer_MEA_dev_per_network_spike_spike_percent: CCTE's Neural Network Formation Assay for Percent of Spikes in a Network Spike, Shafer Lab (AID 2284054)
Method in brief: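 Read-out: percent of spikes falling in a 0.05 s window at network-spike peak, from spontaneous MEA recordings on days 5, 7, 9 and 12; trapezoidal AUC; loss of signal versus DMSO. Rat cortical cultures, compound present throughout.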

[17] = UKN5_HCS_SBAD2_cell_viability: Viability Assessment in the University of Konstanz (UKN) Leist Lab Neurite Outgrowth Assay in human iPSC-derived immature Dorsal Root Ganglia Neurons (UKN5) (AID 2284056)
Method in brief: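 iPSC-derived immature peripheral neurons (SBAD2) seeded on Matrigel with CHIR99021, SU5402 and DAPT, dosed 1 h later for 24 h. Viability from Hoechst H-33342 and calcein-AM live staining, high-content imaging; bidirectional fit versus DMSO.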

[18] = UKN5_HCS_SBAD2_neurite_outgrowth: University of Konstanz (UKN) Leist Lab Neurite Outgrowth Assay in human iPSC-derived immature Dorsal Root Ganglia Neurons (UKN5) (AID 2284070); settings: actives raise or lower the signal
Method in brief: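 Cryopreserved SBAD2 peripheral neurons were seeded at 100.000 cells/cm2 in N2-S/KSR medium containing CHIR99021, SU5402 and DAPT, then exposed to compounds for 24 h. Neurite area from calcein-AM high-content imaging was fitted bidirectionally against DMSO.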

[19] = CCTE_Shafer_MEA_dev_AB: CCTE's Alamar Blue Assay for Cytotoxicity in the Neural Network Formation Assay, Shafer Lab (AID 2284083; active = hit-call score of the fitted dose curve at least 0.9, where 1 is the maximum;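 also: resazurin reduction fluorescence as viability of cultured neurons; twelve days of exposure from plating with re-dosing on DIV 5 and 9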)
Method in brief: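 Rat cortical primary cultures, 1.5 x 10^5 cells/well on MEA; continuous compound exposure over 12 days of network development, re-dosed with full medium change DIV 5 and 9. Alamar Blue fluorescence; loss of signal = cytotoxicity vs DMSO baseline.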

[20] = CCTE_Shafer_MEA_dev_mutual_information_norm: CCTE's Neural Network Formation Assay for Mutual Information Normalization, Shafer Lab (AID 2284091)
Method in brief: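 Neurons from rat cortex were seeded at 1.5 x 10^5 cells/well onto PEI-coated MEAs in a laminin drop, then exposed to compound from day 0 for twelve days. Network recordings on four days gave mutual information, summarised by AUC relative to DMSO.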

[21] = CCTE_Shafer_MEA_dev_correlation_coefficient_mean: CCTE's Neural Network Formation Assay for Mean Correlation Coefficient, Shafer Lab (AID 2284093)
Method in brief: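 Rat cortical cultures, 1.5 x 10^5 cells/well, dosed from day 0 for 12 days. Spontaneous spikes recorded DIV 5/7/9/12; electrode-pair correlation coefficients averaged, AUC taken. Fit in loss direction vs DMSO.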

[22] = UKN4_HCS_LUHMES_neurite_outgrowth: University of Konstanz (UKN) Leist Lab Neurite Outgrowth Assay in human LUHMES cells (UKN4) (AID 2284206); settings: actives raise or lower the signal
Method in brief: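 Read-out: calcein-AM neurite area by high-content fluorescence imaging, with Hoechst H-33342 viability counterstain, after 24 h chemical exposure of day-2 differentiated LUHMES cells. Activity fitted bidirectionally against DMSO baseline.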

[23] = UKN4_HCS_LUHMES_cell_viability: Viability Assessment in the University of Konstanz (UKN) Leist Lab Neurite Outgrowth Assay in human LUHMES cells (UKN4) (AID 2284232)
Method in brief: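 Day-2 differentiated LUHMES, 30000 cells/well, dosed ~30 min–2 h post-seeding; 24 h treatment incl. staining; Hoechst H-33342 + calcein-AM at 23.5 h; HCS imaging; DMSO-normalized, bidirectional fit.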

Measured: AC50

Chain of Estrogen receptor (Homo sapiens) (P03372 whole entry, looked up): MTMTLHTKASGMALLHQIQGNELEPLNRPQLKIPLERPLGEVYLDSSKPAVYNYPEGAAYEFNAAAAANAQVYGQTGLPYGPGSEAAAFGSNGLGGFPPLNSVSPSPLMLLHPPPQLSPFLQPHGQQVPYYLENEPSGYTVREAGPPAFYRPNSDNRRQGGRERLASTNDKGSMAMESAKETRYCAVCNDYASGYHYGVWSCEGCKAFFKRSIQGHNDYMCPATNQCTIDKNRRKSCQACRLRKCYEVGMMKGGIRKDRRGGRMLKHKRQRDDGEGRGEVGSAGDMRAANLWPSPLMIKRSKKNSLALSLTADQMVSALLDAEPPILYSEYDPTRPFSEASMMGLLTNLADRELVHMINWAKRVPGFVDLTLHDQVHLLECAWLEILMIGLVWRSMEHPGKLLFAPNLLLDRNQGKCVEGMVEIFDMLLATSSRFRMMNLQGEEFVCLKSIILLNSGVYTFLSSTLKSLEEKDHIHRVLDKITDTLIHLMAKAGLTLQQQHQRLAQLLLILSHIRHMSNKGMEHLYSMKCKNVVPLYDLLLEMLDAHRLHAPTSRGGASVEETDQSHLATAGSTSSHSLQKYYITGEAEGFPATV

c1ccc([C@H]2O[C@H]2c2ccccc2)cc1
active: [1] 66.7 µM | [2] 72.1 µM
inactive: [3] | [4]

O=C(C=Cc1ccccc1)c1ccccc1
active: [1] 31.9 µM | [2] 28.2 µM | [4] 114 µM
inactive: [3]

Brc1cc(Br)c(Oc2cc(Br)c(Br)cc2Br)cc1Br
not listed: [1] | [2] | [3] | [4]
inactive: all other assays above
